The results in this text go back to PubChem BioAssay (Tox21).

Structures are written as SMILES. Records with an inconclusive call do not appear. Values without a mark were called inactive. Calls of active or inactive are those of the source. Unless noted, the call rests on the fitted dose curve; in most records, active means well fitted curve in the direction sought with a large enough effect in the repeat runs; inconclusive means weak or mixed curves; inactive means no such curve, though single readings can be large; an effect the other way counts as inactive or inconclusive.

Experiment [1] in a line: qHTS assay to identify small molecule agonists of the RXR signaling pathway - cell viability counter screen (AID 1159529). Further: series mostly up to about 77 µM; nearly all actives have a fitted effect of over 50% in size. Summed up:
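CellTiter-Glo luminescence gave viability in the wells also read for beta-lactamase. Cells (RXR-alpha-UAS-bla HEK 293T, 2% charcoal-stripped FBS medium) had 5 hr plating, then 16 hr compound exposure at 37 C; tetraoctyl ammonium bromide served as positive control.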
(Quantitative high-throughput screening tests each substance at several concentrations.)

A short description of experiment [2]: qHTS assay to identify small molecule antagonists of the retinoid acid receptor (RAR) signaling pathway - cell viability counter screen (AID 1159551). Further: nearly all actives have a fitted effect of over 35% in size. Summed up:
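C3RL4 cells were seeded overnight at 37 C, then treated with compounds plus 1 uM (final) retinol for 6 h at 37 C. Viability was read as ATP by CellTiter-Glo luminescence after 30 min at room temperature.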

Experiment [3] in a line: qHTS assay to identify small molecule antagonists of the retinoic acid receptor (RAR) signaling pathway (AID 1159552; further: nearly all actives have a fitted effect of over 50% in size; further: potency means the concentration at half of the fitted maximal effect). An outline of the steps: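 Luminescent RARE reporter read-out in C3RL4 cells: 6 hr co-treatment at 37 C of test compounds with retinol at 1 uM final. Cells plated overnight beforehand; luciferase reagent incubated 30 min at room temperature before reading.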

A short description of experiment [4]: qHTS assay to identify small molecule agonists of the retinoic acid receptor (RAR) signaling pathway (AID 1159553). Summed up: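 C3RL4 cells carrying a RARE luciferase reporter were plated overnight at 37 C, then exposed to compounds in DMSO for 6 hr at 37 C and 5% CO2. Luminescence was read 30 min after luciferase reagent addition at room temperature.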
The nature of experiment [5]: qHTS assay to identify small molecule agonists of the constitutive androstane receptor (CAR) signaling pathway - cell viability counter screen (AID 1224836). Further: series mostly up to about 92 µM; nearly all actives have a fitted effect of over 45% in size. Summed up: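 Cell viability multiplexed with the CAR agonist screen: CellTiter-Fluor fluorescence after 23 hr at 37 C. HepG2-CYP2B6-hCAR cells got compounds at 15 concentrations with PK11195 at 0.75 uM final.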

Experiment [6] is described as follows: qHTS assay to identify small molecule antagonists of the constitutive androstane receptor (CAR) signaling pathway - cell viability counter screen (AID 1224837). Further: series mostly up to about 92 µM; nearly all actives have a fitted effect of over 45% in size. Summed up: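 HepG2 cells stably expressing hCAR and a CYP2B6-2.2kb reporter were plated and pre-incubated 4 hr at 37 C/5% CO2, then given compounds at 15 concentrations plus 50 nM CITCO (final). After 23 hr, viability was read by CellTiter-Fluor fluorescence.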

Experiment [7] concerns the target Nuclear receptor subfamily 1 group I member 3 (Homo sapiens) (UniProt Q14994). The experiment can be described thus: qHTS assay to identify small molecule agonists of the constitutive androstane receptor (CAR) signaling pathway (AID 1224839). Further: nearly all actives have a fitted effect of over 15% in size. Further: potency means the concentration at half of the fitted maximal effect. Summed up: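 Luminescent ONE-Glo read-out after 24 hr, 37 C exposure of double-stable HepG2-CYP2B6-hCAR reporter cells to a 15-point compound series, in the presence of 0.75 uM PK11195 (final).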

The nature of experiment [8]: qHTS assay to identify small molecule antagonists of the estrogen related receptor signaling pathway with the pleiotropic PPARgamma coactivator (PGC) from Tox21 10K library - cell viability counter screen (AID 1224840; active means well fitted cell-killing curve with a large enough effect in the repeat runs, not every such curve was filed as active; further: nearly all actives have a fitted effect of over 40% in size). An outline of the steps: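 PGC/ERR cells were seeded at 2,000 cells/well and left 6 hours at 37 C/5% CO2 before pin-tool addition of compounds in DMSO. After 17.5 hours at 37 C, CellTiter-Fluor was added and fluorescence read 30 minutes later.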

Experiment [9] has as its target Thyrotropin receptor (Homo sapiens) (UniProt P16473). The experiment can be described thus: qHTS assay to identify small molecule agonists of the thyroid stimulating hormone receptor (TSHR) signaling pathway (AID 1224843; calls by dose curve; further: nearly all actives have a fitted effect of over 45% in size; further: potency means the concentration at half of the fitted maximal effect). Summed up:
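HEK293 cells stably bearing the thyrotropin receptor were plated at 800 cells/well and challenged with compound (30 min, RT). Accumulated cAMP was quantified via cAMP-d2 competing for cryptate-tagged antibody.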

The nature of experiment [10]: qHTS assay to identify small molecule antagonists of the estrogen related receptor (ERR) signaling pathway from Tox21 library - cell viability counter screen (AID 1224834). Further: nearly all actives have a fitted effect of over 30% in size. Further: potency means the concentration at half of the fitted maximal effect. An outline of the steps:
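ERR reporter cells were plated 6 h before compound addition, then exposed to test compounds in DMSO for 17.5 h at 37 C. Viability was read as CellTiter-Fluor fluorescence after a 30-minute incubation at 37 C.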

Experiment [11] concerns the target Luciferin 4-monooxygenase (Photinus pyralis) (UniProt P08659). The experiment can be described thus: qHTS assay to identify small molecule inhibitors of firefly luciferase (AID 1224835). Further: series mostly up to about 120 µM; nearly all actives have a fitted effect of over 25% in size. An outline of the steps:
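Inhibition of purified Photinus luciferase is measured by luminescence. Substrate levels (D-luciferin, ATP) sit at their KM values. Each compound is tested in a concentration series.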

The nature of experiment [12]: qHTS assay to identify small molecule antagonists of the estrogen related receptor signaling pathway with the pleiotropic PPARgamma coactivator (PGC) from Tox21 10K library (AID 1224841; call rule not given here; further: series mostly up to about 92 µM; actives are mostly falling curves and most rising ones were filed inactive; nearly all actives have a fitted effect of over 50% in size). An outline of the steps: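 PGC/ERR reporter cells were seeded at 2,000 cells/well and held 6 hours at 37 C/5% CO2 before pin-tool addition of compounds in DMSO. After 18 hours at 37 C, One-Glo was added and luminescence read after 30 minutes at room temperature.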

Experiment [13] is described as follows: qHTS assay to identify small molecule agonists of the estrogen related receptor signaling pathway with the pleiotropic PPARgamma coactivator (PGC) from Tox21 10K library (AID 1224842). Further: nearly all actives have a fitted effect of over 15% in size. Further: potency means the concentration at half of the fitted maximal effect. Summed up: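 Luminescence from One-Glo (30 min, room temperature) measured after PGC/ERR cells had 18 h at 37 C with pinned compound (23 nL in DMSO). Cells had been seeded at 2,000 per well and pre-incubated 6 h.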

Experiment [14] addresses Nuclear receptor subfamily 1 group I member 3 (Homo sapiens) (UniProt Q14994). The experiment can be described thus: qHTS assay to identify small molecule antagonists of the constitutive androstane receptor (CAR) signaling pathway (AID 1224838). Further: nearly all actives have a fitted effect of over 40% in size. An outline of the steps: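 HepG2 cells stably co-transfected with hCAR and a CYP2B6-2.2kb luciferase reporter were seeded 4 h before compound addition at 15 concentrations. Cells were stimulated with 50 nM CITCO (final) for 24 h at 37 C; luciferase luminescence was then read.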

Experiment [15] in a line: qHTS assay to identify small molecule antagonists of the estrogen related receptor (ERR) signaling pathway (AID 1224819;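 further: luminescence from an ERR-driven luciferase reporter measured with One-Glo reagent; series mostly up to about 46 µM; nearly all actives have a fitted effect of over 50% in size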). An outline of the steps:
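ERR reporter cells were plated at 2,000 cells/well and left 6 h at 37 C/5% CO2 before pin-tool transfer of compounds in DMSO. After 18 h at 37 C, One-Glo was added and luminescence was read 30 min later at room temperature.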

The nature of experiment [16]: qHTS assay to identify small molecule agonists of the estrogen related receptor (ERR) signaling pathway (AID 1224820). An outline of the steps:
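Quantitative HTS of the LOPAC library used NTP ERR reporter cells treated 18 h at 37 C. Signal is luminescence after One-Glo addition and a 30 min room-temperature incubation.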

For experiment [17], the system named is estrogen-related receptor alpha (ERRalpha) with PGC-1alpha coactivator, human. Kind of experiment: qHTS assay to identify small molecule antagonists of the estrogen related receptor signaling pathway with the pleiotropic PPARgamma coactivator (PGC) (AID 1224821; calls by dose curve). An outline of the steps: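 Quantitative HTS for antagonism: PGC/ERR cells received compounds after 6 h attachment and were incubated 18 h at 37 C, with luminescence (One-Glo) as the endpoint.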

A short description of experiment [18]: qHTS assay to identify small molecule agonists of the estrogen related receptor signaling pathway with the pleiotropic PPARgamma coactivator (PGC) (AID 1224823). Summed up:
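Cell-based luciferase assay in the NTP-supplied PGC/ERR line, 2,000 cells/well; 18 h compound exposure at 37 C, luminescence after One-Glo.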

Luciferin 4-monooxygenase (Photinus pyralis), sequence (P08659 whole entry, looked up): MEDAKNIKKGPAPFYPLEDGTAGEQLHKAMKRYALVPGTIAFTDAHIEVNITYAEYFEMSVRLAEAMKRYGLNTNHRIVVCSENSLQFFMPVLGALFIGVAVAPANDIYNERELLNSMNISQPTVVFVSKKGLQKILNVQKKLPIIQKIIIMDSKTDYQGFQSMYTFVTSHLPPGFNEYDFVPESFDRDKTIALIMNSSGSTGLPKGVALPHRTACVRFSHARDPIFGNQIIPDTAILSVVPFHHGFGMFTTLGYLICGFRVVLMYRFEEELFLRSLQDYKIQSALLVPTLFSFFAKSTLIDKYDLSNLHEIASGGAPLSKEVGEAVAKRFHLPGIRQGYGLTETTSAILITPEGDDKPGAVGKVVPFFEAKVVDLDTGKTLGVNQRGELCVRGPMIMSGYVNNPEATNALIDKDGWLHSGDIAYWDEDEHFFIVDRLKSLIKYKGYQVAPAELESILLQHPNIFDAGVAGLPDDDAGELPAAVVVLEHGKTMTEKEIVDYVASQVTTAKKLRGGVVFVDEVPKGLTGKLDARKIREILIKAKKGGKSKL
Nuclear receptor subfamily 1 group I member 3 (Homo sapiens), sequence (Q14994 whole entry, looked up): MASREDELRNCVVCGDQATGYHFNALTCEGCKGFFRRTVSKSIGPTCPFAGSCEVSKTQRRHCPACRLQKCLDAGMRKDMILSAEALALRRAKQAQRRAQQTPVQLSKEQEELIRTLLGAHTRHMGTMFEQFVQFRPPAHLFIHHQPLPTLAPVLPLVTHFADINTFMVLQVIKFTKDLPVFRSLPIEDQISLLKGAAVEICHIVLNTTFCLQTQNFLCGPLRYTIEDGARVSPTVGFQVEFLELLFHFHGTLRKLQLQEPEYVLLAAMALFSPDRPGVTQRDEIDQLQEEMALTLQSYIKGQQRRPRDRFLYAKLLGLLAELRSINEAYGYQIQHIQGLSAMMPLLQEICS
Thyrotropin receptor (Homo sapiens), sequence (P16473 whole entry, looked up): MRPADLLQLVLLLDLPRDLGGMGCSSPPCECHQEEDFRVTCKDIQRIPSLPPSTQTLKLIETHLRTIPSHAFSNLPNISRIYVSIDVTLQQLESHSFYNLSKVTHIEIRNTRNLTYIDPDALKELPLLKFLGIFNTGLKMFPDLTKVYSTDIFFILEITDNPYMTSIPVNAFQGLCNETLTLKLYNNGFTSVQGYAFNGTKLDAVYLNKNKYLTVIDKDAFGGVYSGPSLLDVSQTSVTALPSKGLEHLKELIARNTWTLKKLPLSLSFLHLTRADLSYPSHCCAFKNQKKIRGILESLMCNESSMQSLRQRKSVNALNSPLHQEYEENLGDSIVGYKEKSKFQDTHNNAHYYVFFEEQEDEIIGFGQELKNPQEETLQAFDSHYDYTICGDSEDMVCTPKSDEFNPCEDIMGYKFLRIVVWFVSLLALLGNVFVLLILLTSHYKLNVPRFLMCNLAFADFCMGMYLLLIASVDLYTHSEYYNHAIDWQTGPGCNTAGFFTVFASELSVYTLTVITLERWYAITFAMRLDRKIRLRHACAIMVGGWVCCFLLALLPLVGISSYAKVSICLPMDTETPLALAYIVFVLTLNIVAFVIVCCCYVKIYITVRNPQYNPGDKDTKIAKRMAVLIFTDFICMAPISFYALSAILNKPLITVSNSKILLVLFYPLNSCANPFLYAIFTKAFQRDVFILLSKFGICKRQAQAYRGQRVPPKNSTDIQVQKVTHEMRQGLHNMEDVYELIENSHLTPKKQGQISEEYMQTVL

As for `CCCCC/C=C\C/C=C\CCCCCCCC(=O)NC(C)c1ccccc1` (stereo not given), the Potency entry in experiment [1], in experiment [2], in experiment [3], in [4], in experiment [5] and in experiment [6] was “inactive” in each case. The Potency entry in [7], in [8] and in experiment [9] was “inactive” throughout.

For `CC(CC=O)c1ccccc1` (stereo not given), the Potency entry in experiment [1], in [2], in experiment [3], in experiment [10], in [11] and in [5] was “inactive” each time. In addition, the Potency entry in experiment [6], in [7], in experiment [8] and in experiment [9] was “inactive” throughout.

Turning to `O=S(=O)(Oc1ccc(Cl)cc1)c1ccccc1`, the Potency result in experiment [1], in experiment [2], in experiment [3], in experiment [10], in [5] and in experiment [8] was “inactive” each time. Also, the Potency entry in [12], in [13] and in [9] was “inactive” throughout.

Consider `CCCCCC[C@@H](O)C/C=C\CCCCCCCC(=O)OC`, for which the Potency result in experiment [1], in [2], in [3], in [10], in experiment [11] and in [6] was “inactive” in each case. For the same molecule, the Potency entry in experiment [8], in experiment [12], in experiment [13] and in experiment [9] was “inactive” throughout.

`CCCCC1=NC2(CCCC2)C(=O)N1Cc1ccc(-c2ccccc2-c2nn[nH]n2)cc1`: the Potency result in experiment [1], in [2], in experiment [3], in experiment [4], in experiment [6] and in experiment [14] was “inactive” in each case. Also, the Potency result in [8] is “inactive”.

In the case of `CC1(c2ccccc2)OC(C(=O)O)=CC1=O` (stereo not given), the Potency entry in experiment [1], in experiment [2], in experiment [3], in experiment [4], in [5] and in experiment [6] was “inactive” throughout. The Potency result in experiment [14], in [7], in experiment [8] and in experiment [9] was “inactive” each time.

Turning to `COc1ccc(-c2nc3ccc(C4=NNC(=O)CC4C)cc3[nH]2)cc1` (stereo not given), the Potency entry in experiment [1], in [2], in [3], in experiment [5], in [14] and in [12] was “inactive” in each case. Moreover, the Potency in experiment [10] is 13.3 µM (active); in experiment [7] it was 3.76 µM (active); in [13] it was 8.41 µM (active); in experiment [9], 9.44 µM (active).

As for `CC(C)(C)OCC1CO1` (stereo not given), the Potency entry in experiment [1], in [2], in [4], in experiment [10], in experiment [11] and in experiment [5] was “inactive” throughout. Further, the Potency entry in experiment [6], in experiment [8] and in [9] was “inactive” throughout.

For the molecule `COc1cc(C(=O)OCCCN2CCCN(CCCOC(=O)c3cc(OC)c(OC)c(OC)c3)CC2)cc(OC)c1OC`, the Potency result in experiment [1], in [2], in experiment [15], in experiment [17], in experiment [11] and in experiment [14] was “inactive” each time. For the same molecule, the Potency result in [12], in experiment [13] and in experiment [9] was “inactive” in each case. Moreover, the Potency in experiment [3] was 13.3 µM (active); in experiment [10], 23.7 µM (active). Besides, the outcome in experiment [16] and in experiment [18] was inactive.

Consider `C[C@@H](c1ncncc1F)C(O)(Cn1cncn1)c1ccc(F)cc1F` (stereo not given in full), for which the Potency entry in experiment [1], in experiment [2], in experiment [3], in experiment [4], in experiment [11] and in experiment [5] was “inactive” in each case. Besides, the Potency entry in experiment [8], in [12], in experiment [13] and in experiment [9] was “inactive” each time.

With `O=C(Cl)c1cc(C(=O)Cl)cc(C(=O)Cl)c1`, the Potency result in [1], in experiment [2], in [3], in [10], in [5] and in [6] was “inactive” throughout. Besides, the Potency result in experiment [8] and in [9] was “inactive” each time.

In the case of `Cc1ccc(N=Nc2c(O)c(C(=O)O)cc3ccccc23)c(S(=O)(=O)O)c1`, the Potency result in experiment [1], in experiment [2], in experiment [3] and in experiment [9] was “inactive” in each case. In experiment [10], the Potency was 21 µM (active).
